In this experiment the test system is VDR homodimer (NR concentration 270 nM). Description: PBM binding z-score (relative to random genomic background probes); higher = stronger binding; sequences stand for … in GC…GCGATTGACAGCGTAGAATGAAGG
Put shortly:
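Custom Agilent 4×180K protein-binding microarrays carried double-stranded probes. Their 34-nt variable regions held direct-repeat seeds, single-nucleotide variants, half-site ablations and random human genomic background sequences. Arrays were incubated 1 h with ligand-free nuclear receptor dimers in PBS pH 7.4, 2% milk, 0.02% Triton X-100, 1 mM DTT, 0.2 mg/mL BSA and 0.4 mg/ml salmon testes DNA. Antibodies against each partner (one per run) detected binding, and scanned fluorescence was regression-normalized. Binding z-scores use random background probes as reference.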
Turning to TCTAGCAGGCCAGAGGGCCACTCAAGAGGTACGG, the PBM binding z-score is -0.232.
As to CAAACTAGGTCAAAGGTCCAAGTCGAGCCAACCA, the PBM binding z-score came out at 1.77.
CCTTACGGGTCACTCCCGGTTATAGCATCGGAGT gave a PBM binding z-score of 1.14.
To CGAACTAGGTCAAGGACAGTGACTCTCCGCACGC belongs 0.341.
GCCAGCAGGCCATTTGGGTCACTCAATGACGGGC had a PBM binding z-score of 0.49.
In turn, TCTTATAGGTAAAGGTGAAAGTCGAACGATATGA displayed a PBM binding z-score of 0.315.
The figure for TCTGCTAGGTCAGTTGTTCAGCTAACGAGCTGCC is -0.531.
Sequence CATACAGTGTCAGCTAGGCCAGAGTAGGGACGGC displayed a PBM binding z-score of -0.455.
On to CGCACGAGGGCATGAGTTGATAGCAAATGCCGAT, for which the PBM binding z-score is 1.63.
To TAGCCTAGGTCATTGGGCGAGTATAGTACGCATC belongs 1.08; to AGCACGAGGGCACGCTGAGTTGATAGCAGAGTAG, 0.992.
In turn, GCAGACAGGTGAAACTCAGGTAACTCAGGGTGGC yielded a PBM binding z-score of -0.73.
To ACTAGTTGGTCAGCGGAGGTCACACACAATTCGG belongs 3.02.
Consider TCTATTAGTTGAAGGGCTACCGACGAGTCCGTTT, for which the PBM binding z-score amounted to 1.04.
To CGTCCAAGGTGAAGGTCAGTGAAAGAGACTCGAA belongs 0.389.
To CCGACTGGGGCAAAGGTTACCTTACTCAGTACGA belongs -0.495; to TCATATAGGTAAAGGTGAAAGTGGAACGATATGA, -0.115; to CCGACTGGGACAAGGTTACCATAACGCACAGCCA, -0.0253.
The figure for TCTCGGAGGACCCGAAAGGTCAGAGCTCGACATC is 0.435; for CGTCAAGGTTCAAGGTAACGTAACAGAAAGCAGC it is 3.6.
Regarding CCTACTGGGCCAAAGGTAATTGATTCCAATGCTC, the PBM binding z-score is -0.113.
To TCTTGTAGATCGAGCAGGTTAAGAAAGCCTGAGT belongs -0.257.

For the origin of these results see the supplement of paper PMC6555819.
